Compounds without any hit were thinned out: in the full panel of roughly 83,000, 20% have a hit.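 Activity criterion: percent growth below 10, measured after cells in 96-well plates were exposed to a single compound concentration for 48 hours.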 The source made the active and inactive calls.

The assay deals with LOX IMVI melanoma. The assay is described as follows: NCI-60 one-dose screen, 48 h (100 = growth as untreated, 0 = no growth, -100 = all killed). The conditions noted are these: 10 µM unless noted.
As to `O=c1cc(Cc2ccc([N+](=O)[O-])cc2)[nH]c(=O)[nH]1`, the growth was 103% (inactive).

In the case of `Cc1csc(NC(c2ccccc2)c2c(C)nc3ccccn23)n1` (stereo not given), the growth was 96.5% (inactive).

Turning to `Cc1ccc(/C=C2\CN(C(=O)CCN3CCC(=NO)CC3)C/C(=C\c3ccc(C)cc3)C2=O)cc1`, the growth was -89.7% (active).

With `O=C1Nc2ccc3c(c2/C1=C\c1cc2c(cc1Br)OCO2)OCO3`, the growth is -29.5% (active).

For `CCN(CC)c1ccc(CNc2ccnc3ccccc23)cc1`, the growth is 54.7% (inactive).

Regarding `CN(CCCCN(C[C@H]1Cc2ncccc2CN1)[C@H]1CCCc2cccnc21)C1CCC(F)(F)CC1`, the growth was 93.3% (inactive).

As to `O=[N+]([O-])c1ccc(OCCCOc2ccccc2)cc1`, the growth is 97.6% (inactive).

As for `N#C/C(=C1C=C/C(=N/O)C(Cl)=C/1)c1ccc(Cl)cc1`, the growth was 7.65% (active).

Turning to `CCCCC(CC)OC(=O)C(Br)CC` (stereo not given), the growth was 94.1% (inactive).

As to `C=C[C@@H]1C[C@@H]2Cc3c(C)cc(C)cc3N1O2`, the growth was 88.4% (inactive).

For `C=C[C@@H]1C[C@@H]2Cc3ccccc3N1O2`, the growth was 104% (inactive).

Consider `CC(=O)OC[C@]12CC[C@H]3[C@@H](C[C@H]4O[C@]45CC=CC(=O)[C@]35C)[C@]1(O)CC[C@@]2(O)[C@@](C)(O)C1CC(C)=C(C)C(=O)O1` (stereo not given in full), for which the growth is -74.9% (active).

Turning to `CO[C@H]1NC(=O)N(S(=O)(=O)c2ccc(Cl)cc2)[C@@H]1OC`, the growth is 105% (inactive).

With `COC(=O)c1cc2cc(-c3ccc(OC)cc3)cnc2[nH]1`, the growth was 25.2% (inactive).

In the case of `O=C(Nc1cccc(-n2cc(-c3ccncc3)c(-c3ccc(Cl)c(O)c3)n2)c1)Nc1cc(C(F)(F)F)cc(C(F)(F)F)c1`, the growth was -94.1% (active).

Consider `C[n+]1c(/C=C/c2c(O)ccc3ccccc23)ccc2ccccc21`, for which the growth is -65.1% (active).

As for `COc1ccc(-c2cn(-c3cccc(C(=O)/C=C/c4cc(OC)c(OC)c(OC)c4)c3)c(=O)[nH]2)cc1OC`, the growth is 69.4% (inactive).

As for `C=C[C@@H]1C[C@H](O)Cc2c(C)cc(C)cc2N1`, the growth was 77.6% (inactive).

In the case of `O=C(O)Cc1cccc(=O)c(O)c1C(=O)O`, the growth is 101% (inactive).

For `COc1cc(/C=C/C(=O)c2ccc(Nc3ncnc4cc(OC)c(OC)cc34)cc2)cc(OC)c1`, the growth is 88.3% (inactive).

Take `COc1cc(/C=C/C(=O)c2cccc(-n3cc(-c4cc(OC)c(OC)c(OC)c4)[nH]c3=O)c2)cc(OC)c1OC`: the growth was -55% (active).

Regarding `COC1=C(OC)C(=O)C(CCCCCCCCCC[P+](c2ccccc2)(c2ccccc2)c2ccccc2)=C(C)C1=O`, the growth was -89.6% (active).

Consider `C=C[C@@H]1C[C@H](O)Cc2ccccc2N1`, for which the growth was 104% (inactive).

With `O=S(=O)(CC(O)(c1ccccc1)c1ccccc1)CC(O)(c1ccccc1)c1ccccc1`, the growth was 76% (inactive).

Turning to `CCN(CC)CCCC(C)Nc1c2ccc(Cl)cc2nc2cc(OC)c(OC)cc12` (stereo not given), the growth was -53.3% (active).

For the molecule `CCCCCCCCCCCC(=O)NCCC[N+](C)(C)CC(=O)[O-]`, the growth was 79.8% (inactive).

As for `Cn1c(=O)c2[nH]c(C3CC=CCC3)nc2n(C)c1=O` (stereo not given), the growth is 105% (inactive).

Take `O=[N+]([O-])c1cc(S(=O)(=O)Oc2ccccc2)ccc1Cl`: the growth is -80.1% (active).

Consider `C=C(C)[C@@H]1C[C@H](O)Cc2cc(F)ccc2N1`, for which the growth was 87.1% (inactive).

`COc1ccc2c(c1)[nH]c(=O)c1c3cccc(F)c3cn21`: the growth was 38.8% (inactive).

Take `CN(C)c1nc2c(N)ncnc2n1C1OC(CO)C(O)C1O` (stereo not given): the growth was 104% (inactive).

Consider `O=C1NN(C(=O)c2ccc(Cl)cc2)C(c2ccccc2)=N/C1=C\c1ccc(F)cc1`, for which the growth was 88.3% (inactive).

In the case of `N[C@H]1CN(C(=O)c2cc3cc(Br)c(F)c(F)c3[nH]2)C[C@@H]1O`, the growth is 89.6% (inactive).

For `O=C1/C(=C/c2ccc(Cl)cc2)CN(Cc2cn(CCNc3ccnc4cc(Cl)ccc34)nn2)C/C1=C\c1ccc(Cl)cc1`, the growth was -93% (active).

For the molecule `NC(=S)N/N=C1\CCCC(C(F)(F)F)C1` (stereo not given), the growth is 78% (inactive).

Source of the values: PubChem BioAssay (NCI).
